The text below walks through data of PubChem BioAssay (NCATS).

Values joined by “and” are separate entries in the source; they are usually repeats but may differ in a detail not shown here. Equal values may be shown once. Unmarked numbers belong to inactive results. Results filed as inconclusive are left out. Active and inactive are the calls of the source. Unless noted, calls follow the shape of the dose curve; as a rule, active = well fitted curve in the direction sought with a large enough effect; inconclusive = small, poorly fitted or top-dose-only effect, or another doubt; inactive = no such curve, though single readings can be large; an effect the other way counts as inactive or inconclusive.

Assay [1] addresses Tyrosine-protein kinase Yes (Homo sapiens) (UniProt P07947). The experiment in a line: qHTS for small molecule inhibitors of Yes1 kinase: Primary Screen (AID 686947).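 Also: plate controls were DMSO with enzyme for no effect and no-enzyme DMSO wells for full effect; nearly all actives have a fitted effect of over 60% in size.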 In a few lines: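 ADP-Glo luminescence readout; final 4 nM Yes1, 0.1 mM ATP, 0.3 mg/mL poly(E4Y), Tris pH 7.5, MgCl2, DTT, Brij-35. 20 min compound preincubation, 60 min reaction at RT. Normalized to DMSO wells with and without enzyme.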

Assay [2] in a line: qHTS for small molecule inhibitors of Yes1 kinase: Counter Assay (AID 686950).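 Also: no kinase present so only ADP-Glo detection of a fixed ADP amount is tested; luminescence from ADP-Glo reporting ADP in a fixed ATP and ADP mixture; series mostly up to about 77 µM; 0% = DMSO wells with ATP plus ADP and -100% = ATP-only wells without ADP.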 The method in brief:
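Luminescence read-out from ADP-Glo quantifies a fixed ADP amount (0.02 mM ADP with 0.08 mM ATP) after 60 min at room temperature; signal is normalized between DMSO wells with ATP/ADP and with 0.1 mM ATP alone.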

Assay [3] can be described thus: qHTS assay for small molecule disruptors of the mitochondrial membrane potential - 1 hr assay (AID 651754; calls by dose curve; also: potency is read from the fitted curve at half-maximal effect; nearly all actives have a fitted effect of over 35% in size). The method in brief:
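HepG2 cells, attached overnight at 37C, were exposed to compound or DMSO vehicle for 1 hr at 37C, 5% CO2, then stained with Mito-MPS dye for 30 min. Red aggregate versus green monomer fluorescence reports membrane potential.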

A short description of assay [4]: qHTS assay for small molecule disruptors of the mitochondrial membrane potential - 5 hr assay (AID 651755; calls by dose curve; also: potency is read from the fitted curve at half-maximal effect; nearly all actives have a fitted effect of over 40% in size). The method in brief:
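HepG2, 2,000 cells/well, overnight attach; cpd or DMSO 5 hr, 37C/5% CO2; Mito-MPS 30 min 37C; fluor 490/535 + 540/590 nm.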

Assay [5] in a line: qHTS assay for environmental chemicals that activate the Aryl hydrocarbon Receptor (AhR) signaling pathway (AID 651777). Also: % of control where 0% means no effect; nearly all actives have a fitted effect of over 15% in size. The note with it: 1A2-DRE human hepatoma cells, luciferase, 24 h; activation: active compounds read high. The method in brief:
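Human hepatoma 1A2-DRE cells stably carrying a DRE/CYP1A2 promoter–luciferase reporter, 1,200 cells/well, exposed to compound 24 hr at 37 C. Luciferase read by One-Glo luminescence after 30 min at room temperature; increased signal marks AhR activation.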

Assay [6] has as its target Peroxisome proliferator-activated receptor alpha (Homo sapiens) (UniProt Q07869). The experiment in a line: qHTS assay for small molecule agonists of the peroxisome proliferator-activated receptor alpha (PPARalpha) signaling pathway (AID 651778). Also: % of control where 0% means no effect. The settings on record: PathHunter PPARalpha complementation, chemiluminescence, 6 h; active compounds read high. The method in brief: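 Chemiluminescence from complemented enzyme reported PPARalpha activation in cells after 6 hr of compound treatment at 37 C. The detection reagent was incubated for 60 min at room temperature, and compounds were scored as agonists.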

Assay [7] addresses Nuclear receptor ROR-gamma (Homo sapiens) (UniProt P51449). The experiment in a line: qHTS assay for small molecule antagonists of the retinoid-related orphan receptor gamma (ROR-gamma) signaling pathway (AID 651802). Also: nearly all actives have a fitted effect of over 60% in size. Also: potency is read from the fitted curve at half-maximal effect. In a few lines:
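CHO cells carrying TET-inducible ROR-gamma and an ROR response element–luciferase reporter were exposed to compound, then induced with doxycycline. After 16hr at 37C, luminescence was read; lower signal indicates antagonism.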

Assay [8] can be described thus: qHTS for compounds that reverse cellular toxicity of Amyloid beta (A-beta) peptide in yeast: LOPAC Validation Assay (AID 720559).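 Also: plate controls were DMSO for no effect and equimolar ferric chloride plus clioquinol rescue for full effect.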 The method in brief:
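Activity is expressed relative to DMSO and an equimolar ferric chloride/clioquinol mix. Compounds were pinned into medium with A-beta-expressing yeast, grown 48 hr at 30 C, then read by absorbance at 600 nm.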

A short description of assay [9]: qHTS for Activators of Parkin Expression: LOPAC Validation Assay (NLuc Reporter) (AID 720572; also: potency is read from the fitted curve at half-maximal effect;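 as to activation: 0% = DMSO and 100% = positive control compound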). In a few lines: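 Parkin promoter-driven FLuc/NLuc neuronal reporter cells; 24 h plating, 7-pt dose response, 24 h at 37 C/5% CO2; FLuc then NanoLuc reagent, 10 min each, luminescence; DMSO/positive control normalized.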
Assay [10] is described as follows: qHTS for Activators of Parkin Expression: LOPAC Validation Assay (FLuc Reporter) (AID 720573; also: potency is read from the fitted curve at half-maximal effect;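 as to activation: 0% = DMSO and 100% = positive control compounds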). The method in brief: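 A neuronal cell line harbouring FLuc and NLuc reporters behind the Parkin promoter was exposed to compounds for 24 h. Firefly luciferase signal, measured after 10 min with detection reagent, was scaled to DMSO and positive-control wells.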
A short description of assay [11]: qHTS assay for small molecule agonists of the antioxidant response element (ARE) signaling pathway measured by Nrf2-dependant transcriptional activity (AID 720636; active = well fitted curve in the direction sought with a large enough effect in the repeat runs; an effect the other way counts as inactive or inconclusive; also: % of control where 0% means no effect). The method in brief: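 ARE-luc HepG2 cells carrying an Nrf2-responsive luciferase reporter, in medium with 1% dialyzed FBS, exposed to compound for 16 hr at 37 C, 5% CO2. Luminescence read 30 min after ONE-Glo addition.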

Assay [12] is described as follows: qHTS assay for small molecule antagonists of the retinoid-related orphan receptor gamma (ROR-gamma) signaling pathway - cell viability counter screen (AID 720652; active = well fitted curve in the direction sought with a large enough effect in the repeat runs; an effect the other way counts as inactive or inconclusive;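 also: compound exposure lasted 16 hr before ATP read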; also: potency is read from the fitted curve at half-maximal effect). In a few lines:
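Counter screen in CHO cells carrying TET-inducible ROR-gamma and an ROR response element-luciferase reporter; cells plated 5 hr, compound pinned, doxycycline added, then 16 hr at 37 C. Viability read as intracellular ATP by CellTiter-Glo luminescence.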

Assay [13] is described as follows: qHTS assay for small molecule agonists of the antioxidant response element (ARE) signaling pathway measured by Nrf2-dependant transcriptional activity - cell viability counter screen (AID 720653; active = well fitted curve in the direction sought with a large enough effect in the repeat runs; an effect the other way counts as inactive or inconclusive; also: potency is read from the fitted curve at half-maximal effect; as to max response: % is scaled to controls: 0 for no effect and ±100 for the full control effect). The settings on record: ARE-bla HepG2 viability, CellTiter-Glo ATP luminescence, 16 h; max response: active compounds read low. The method in brief: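 Cytotoxicity counter screen: intracellular ATP quantified by CellTiter-Glo luminescence in the same ARE-bla HepG2 plates, after 16 h compound exposure and a 2 h beta-lactamase substrate step.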

Assay [14] concerns the target T1, Hexokinase-4 (Homo sapiens) + Glucokinase regulatory protein (Homo sapiens) (UniProt P35557+Q14397). Kind of assay: qHTS assay for inhibitors of recombinant human GCK-GKRP interaction: Diaphorase-coupled assay (AID 743205). The method in brief: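 Inhibitors of the GCK–GKRP complex relieve GKRP suppression of GCK, detected through a G6PDH–diaphorase cascade reducing resazurin. Human GST-GCK and FLAG-GKRP are used at 10 nM with 5 mM glucose and 0.4 mM ATP.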

The target in assay [15] is T1, Hexokinase-4 (Homo sapiens) + Glucokinase regulatory protein (Homo sapiens). The experiment in a line: qHTS assay for inhibitors of recombinant human GCK-GKRP interaction: HTRF assay (AID 743207).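 Also: 0% = DMSO with GCK present and -100% = DMSO wells lacking GCK.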 The method in brief:
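Steps: dispense GCK–GKRP complex (5 nM each, GST- and FLAG-tagged) with 2 uM S6P; pin in compounds; add XL665/Eu-cryptate-labelled antibodies; incubate 60 min at room temperature; read time-resolved FRET at 665 and 615 nm.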

Assay [16] is described as follows: qHTS Assay for Identifying Gametocytocidal Compounds (AID 743244).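 Also: % is scaled to controls: 0 for no effect and ±100 for the full control effect; actives lower the fluorescent signal which means gametocytes are killed.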 The settings on record: P. falciparum 3D7 stage III-V gametocytes, alamarBlue, 72 h; max response: active compounds read low. In a few lines: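 Late gametocytes (III–V), P. falciparum 3D7; 72 h drug, then 24 h alamarBlue; resazurin reduction read by fluorescence.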
Assay [17] is described as follows: qHTS assay for cell viability of HEK293 cells (AID 743288). Also: nearly all actives have a fitted effect of over 50% in size. Also: potency is read from the fitted curve at half-maximal effect. As to max response: % is scaled to controls: 0 for no effect and ±100 for the full control effect. The note with it: ATP luminescence (CellTiter-Glo), 18 h; max response: active compounds read low. The method in brief: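 The Tox21 protocol used parental HEK293 cells treated for 18 h at 37 C with compounds delivered by pintool; ATP-coupled luminescence after 30 min at room temperature gave viability.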
Assay [18] deals with Tumor necrosis factor (Homo sapiens) (UniProt P01375). The experiment in a line: qHTS assay to identify small molecules that stimulate Tumor Necrosis Factor-alpha (TNF-alpha) secretion (AID 651757; active = well fitted curve in the direction sought with a large enough effect in the signal ratio; the % refers to the signal ratio; also: 0% is about no effect). The method in brief: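 THP-1 cells were exposed to compounds for 17 hrs at 37 C, after which secreted TNF-alpha was measured by homogeneous HTRF (TR-FRET) using cryptate- and XL665-labeled anti-TNF-alpha antibodies, read after 3 hr at room temperature.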
Chain of Tumor necrosis factor (Homo sapiens) (P01375 whole entry, looked up): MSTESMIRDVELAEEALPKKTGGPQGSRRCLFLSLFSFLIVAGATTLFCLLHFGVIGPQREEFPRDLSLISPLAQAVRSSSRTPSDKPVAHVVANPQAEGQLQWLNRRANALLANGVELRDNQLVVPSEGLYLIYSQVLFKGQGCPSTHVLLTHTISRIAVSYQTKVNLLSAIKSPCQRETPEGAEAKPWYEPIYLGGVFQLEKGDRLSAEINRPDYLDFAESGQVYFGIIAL

Assay [19] can be described thus: qHTS assay to identify small molecules that stimulate interleukin-8 (IL-8) secretion (AID 651758; active = well fitted activation curve with a large enough effect in the signal ratio; the % refers to the signal ratio; also: 0% is about no effect). In a few lines: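 Secreted IL-8 measured by TR-FRET sandwich (cryptate and XL665 antibodies) from THP-1 cells exposed to compound overnight (16 hrs, 37 C).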
Assay [20] in a line: qHTS assay for cell viability of the p53RE-bla HCT-116 cell line (AID 743292). Also: % is scaled to controls: 0 for no effect and ±100 for the full control effect; nearly all actives have a fitted effect of over 55% in size. In a few lines:
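CellSensor p53RE-bla HCT-116 cells (4,000/well) pre-incubated 5 h at 37 C, then exposed to compounds in DMSO for 16 h at 37 C. Viability read as ATP content by CellTiter-Glo luminescence after 30 min at room temperature.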

Chain of Peroxisome proliferator-activated receptor alpha (Homo sapiens) (Q07869 whole entry, looked up): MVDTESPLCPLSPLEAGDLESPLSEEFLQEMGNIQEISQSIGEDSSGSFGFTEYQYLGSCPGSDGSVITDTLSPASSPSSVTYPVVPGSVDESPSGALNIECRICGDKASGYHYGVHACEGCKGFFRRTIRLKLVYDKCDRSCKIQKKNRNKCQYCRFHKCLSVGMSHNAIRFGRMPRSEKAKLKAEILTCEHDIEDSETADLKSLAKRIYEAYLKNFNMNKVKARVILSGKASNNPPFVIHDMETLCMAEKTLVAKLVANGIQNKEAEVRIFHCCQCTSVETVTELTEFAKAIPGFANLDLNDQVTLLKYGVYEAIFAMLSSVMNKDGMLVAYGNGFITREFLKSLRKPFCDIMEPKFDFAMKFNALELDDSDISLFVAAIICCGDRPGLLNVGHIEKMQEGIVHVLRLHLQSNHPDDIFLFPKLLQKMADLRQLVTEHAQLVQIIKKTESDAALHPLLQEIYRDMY
T1 sequence (P35557 whole entry, looked up): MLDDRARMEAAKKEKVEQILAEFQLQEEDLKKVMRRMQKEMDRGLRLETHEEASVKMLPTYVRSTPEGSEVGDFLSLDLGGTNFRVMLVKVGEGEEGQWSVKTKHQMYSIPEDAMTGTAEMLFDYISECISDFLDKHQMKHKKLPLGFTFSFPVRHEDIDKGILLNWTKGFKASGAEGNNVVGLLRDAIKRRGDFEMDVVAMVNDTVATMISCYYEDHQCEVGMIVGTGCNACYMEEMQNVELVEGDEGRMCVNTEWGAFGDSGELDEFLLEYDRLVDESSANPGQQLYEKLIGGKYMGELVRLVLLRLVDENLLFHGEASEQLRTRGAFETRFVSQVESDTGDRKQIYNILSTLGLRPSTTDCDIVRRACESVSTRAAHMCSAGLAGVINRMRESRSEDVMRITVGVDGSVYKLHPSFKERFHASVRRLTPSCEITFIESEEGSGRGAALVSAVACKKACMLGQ
T1 sequence (Q14397 whole entry, looked up): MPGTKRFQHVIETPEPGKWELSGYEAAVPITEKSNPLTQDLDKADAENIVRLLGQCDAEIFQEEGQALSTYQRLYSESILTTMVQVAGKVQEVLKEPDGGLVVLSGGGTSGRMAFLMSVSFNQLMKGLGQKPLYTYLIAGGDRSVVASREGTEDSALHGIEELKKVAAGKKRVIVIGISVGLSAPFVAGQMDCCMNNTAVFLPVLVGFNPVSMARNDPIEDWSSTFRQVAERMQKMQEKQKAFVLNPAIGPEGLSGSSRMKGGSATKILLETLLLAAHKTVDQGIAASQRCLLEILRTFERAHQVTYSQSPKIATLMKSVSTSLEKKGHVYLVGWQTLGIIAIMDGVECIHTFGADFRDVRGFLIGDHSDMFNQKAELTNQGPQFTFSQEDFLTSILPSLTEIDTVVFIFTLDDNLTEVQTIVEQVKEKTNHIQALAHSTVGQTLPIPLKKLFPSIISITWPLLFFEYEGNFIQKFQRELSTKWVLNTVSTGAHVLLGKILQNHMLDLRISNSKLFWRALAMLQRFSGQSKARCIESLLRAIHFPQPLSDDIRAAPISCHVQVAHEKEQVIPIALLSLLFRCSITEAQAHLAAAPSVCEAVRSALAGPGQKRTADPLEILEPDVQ
Chain of Tyrosine-protein kinase Yes (Homo sapiens) (P07947 whole entry, looked up): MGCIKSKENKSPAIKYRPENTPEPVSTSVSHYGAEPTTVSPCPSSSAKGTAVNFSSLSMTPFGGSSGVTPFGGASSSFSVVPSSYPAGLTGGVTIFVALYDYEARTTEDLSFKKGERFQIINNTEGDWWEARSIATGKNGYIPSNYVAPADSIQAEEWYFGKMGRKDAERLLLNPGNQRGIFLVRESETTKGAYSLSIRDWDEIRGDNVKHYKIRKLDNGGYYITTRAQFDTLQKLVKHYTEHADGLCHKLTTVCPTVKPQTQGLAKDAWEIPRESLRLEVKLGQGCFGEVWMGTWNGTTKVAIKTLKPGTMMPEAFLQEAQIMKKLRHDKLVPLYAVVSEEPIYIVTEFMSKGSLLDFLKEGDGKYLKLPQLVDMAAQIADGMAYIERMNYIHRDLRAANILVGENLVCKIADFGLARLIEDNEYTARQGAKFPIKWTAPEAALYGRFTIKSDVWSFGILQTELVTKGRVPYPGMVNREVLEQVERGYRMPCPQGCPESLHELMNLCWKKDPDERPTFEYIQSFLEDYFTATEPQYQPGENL
Chain of Nuclear receptor ROR-gamma (Homo sapiens) (P51449 whole entry, looked up): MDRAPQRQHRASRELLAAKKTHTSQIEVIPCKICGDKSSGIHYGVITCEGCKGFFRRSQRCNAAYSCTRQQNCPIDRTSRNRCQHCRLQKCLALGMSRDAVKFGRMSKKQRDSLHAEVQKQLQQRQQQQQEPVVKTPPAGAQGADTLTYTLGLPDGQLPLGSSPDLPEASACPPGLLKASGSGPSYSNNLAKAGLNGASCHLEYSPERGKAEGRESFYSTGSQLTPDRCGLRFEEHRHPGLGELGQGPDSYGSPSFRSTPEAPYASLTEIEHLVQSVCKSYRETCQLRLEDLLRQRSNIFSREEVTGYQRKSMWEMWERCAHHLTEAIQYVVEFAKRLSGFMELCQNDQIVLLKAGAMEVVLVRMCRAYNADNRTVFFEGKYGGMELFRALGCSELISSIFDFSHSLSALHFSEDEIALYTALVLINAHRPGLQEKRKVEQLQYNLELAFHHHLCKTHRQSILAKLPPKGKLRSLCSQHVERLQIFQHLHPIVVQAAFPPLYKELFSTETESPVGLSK

For the compound `CC(=O)N(C)C1(c2ccccc2)CCN(CCC[C@]2(c3ccc(Cl)c(Cl)c3)CCCN(C(=O)c3ccccc3)C2)CC1`, the Potency entry in assay [1] is “inactive”. Besides, the compound was classed as inactive in assay [2].
For `CC1=C(/C=C/C(C)=C/C=C/C(C)=C/C(=O)Nc2ccc(O)cc2)C(C)(C)CCC1`, the Potency in assay [3] was 15 µM (active); in assay [4], 18.8 µM (active); in [7], 26.6 µM (active); in assay [12], 26.6 µM (active); in assay [13], 44.7 µM (active); in [17], 50.1 µM (active). Further, the activation in assay [5] is 4.06%. In addition, the max response is 8.2% in [6]; -5.25% and -28.8% in [16]. Further, the Potency entry in assay [1], in assay [9], in [10] and in [11] was “inactive” each time. The compound was classed as inactive in assay [2], in assay [8], in [14] and in assay [15].
In the case of `CCOC(CN1C(=O)[C@](CC(=O)Nc2ccc(C)cc2)(NC(=O)Nc2ccc(C)cc2)c2ccccc21)OCC`, the Potency entry in assay [1] was “inactive”. Besides, the call in assay [2] was inactive.
For `CCCCC1C(=O)N(c2ccccc2)N(c2ccccc2)C1=O`, the call in [18], in assay [19], in assay [8], in assay [14] and in assay [15] was inactive. Moreover, the activation in assay [5] was -1.23% and 0.389%. The max response is -2.74% and -1.79% in assay [6]; 4.44% and 1.83% in assay [13]; -1.91% and -0.936% and 31.1% in assay [16]; -8.44% and -3.31% in assay [17]. In addition, the Potency entry in assay [7], in [10], in [11], in assay [12] and in assay [20] was “inactive” in each case.
Turning to `CC(C)OC(=O)C(C)(C)Oc1ccc(C(=O)c2ccc(Cl)cc2)cc1`, in [5], the activation was 2.52%. For the same compound, the max response in assay [13] is 3.55%; in assay [16], 7.26% and 15.7%; in assay [17], -17.2%. Also, the outcome in assay [14] and in assay [15] was inactive. For the same compound, in assay [20], the Potency result was “inactive”.
Turning to `O=c1cc(-c2ccc(O)cc2)oc2cc(O)cc(O)c12`, the Potency in assay [3] was 2.98 µM (active); in assay [4], 5.96 µM (active); in assay [9], 16.4 µM (active); in [10], 3.26 µM (active). Moreover, the max response in assay [6] was -4.82% and -0.91%; in assay [13], -5.98% and -9.88%; in [16], 0.431%; in [17] it was -29.2% and -22.7%. In addition, the call in assay [8], in assay [14] and in assay [15] was inactive. Besides, the Potency result in assay [12] and in assay [20] was “inactive” throughout.
